Measurements as given in article PMC4336329 (PLoS ONE, 2015).
Hit rate of the full screen: of about 310,000 compounds, about 14,000 (4.5%) showed an effect of 50% or more. Effects have a minus sign here. Shown is part of a subset that was picked to be rich in strong results.

target: human ether-à-go-go-related gene (hERG) potassium channel (human, UniProt Q12809); test: primary screen, population patch clamp on CHO cells stably expressing hERG; higher = less effect of the substance
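Note: peak tail current of the secondary pulse compared with the same well before compound.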

Chain of human ether-à-go-go-related gene (hERG) potassium channel (Q12809 whole entry, looked up): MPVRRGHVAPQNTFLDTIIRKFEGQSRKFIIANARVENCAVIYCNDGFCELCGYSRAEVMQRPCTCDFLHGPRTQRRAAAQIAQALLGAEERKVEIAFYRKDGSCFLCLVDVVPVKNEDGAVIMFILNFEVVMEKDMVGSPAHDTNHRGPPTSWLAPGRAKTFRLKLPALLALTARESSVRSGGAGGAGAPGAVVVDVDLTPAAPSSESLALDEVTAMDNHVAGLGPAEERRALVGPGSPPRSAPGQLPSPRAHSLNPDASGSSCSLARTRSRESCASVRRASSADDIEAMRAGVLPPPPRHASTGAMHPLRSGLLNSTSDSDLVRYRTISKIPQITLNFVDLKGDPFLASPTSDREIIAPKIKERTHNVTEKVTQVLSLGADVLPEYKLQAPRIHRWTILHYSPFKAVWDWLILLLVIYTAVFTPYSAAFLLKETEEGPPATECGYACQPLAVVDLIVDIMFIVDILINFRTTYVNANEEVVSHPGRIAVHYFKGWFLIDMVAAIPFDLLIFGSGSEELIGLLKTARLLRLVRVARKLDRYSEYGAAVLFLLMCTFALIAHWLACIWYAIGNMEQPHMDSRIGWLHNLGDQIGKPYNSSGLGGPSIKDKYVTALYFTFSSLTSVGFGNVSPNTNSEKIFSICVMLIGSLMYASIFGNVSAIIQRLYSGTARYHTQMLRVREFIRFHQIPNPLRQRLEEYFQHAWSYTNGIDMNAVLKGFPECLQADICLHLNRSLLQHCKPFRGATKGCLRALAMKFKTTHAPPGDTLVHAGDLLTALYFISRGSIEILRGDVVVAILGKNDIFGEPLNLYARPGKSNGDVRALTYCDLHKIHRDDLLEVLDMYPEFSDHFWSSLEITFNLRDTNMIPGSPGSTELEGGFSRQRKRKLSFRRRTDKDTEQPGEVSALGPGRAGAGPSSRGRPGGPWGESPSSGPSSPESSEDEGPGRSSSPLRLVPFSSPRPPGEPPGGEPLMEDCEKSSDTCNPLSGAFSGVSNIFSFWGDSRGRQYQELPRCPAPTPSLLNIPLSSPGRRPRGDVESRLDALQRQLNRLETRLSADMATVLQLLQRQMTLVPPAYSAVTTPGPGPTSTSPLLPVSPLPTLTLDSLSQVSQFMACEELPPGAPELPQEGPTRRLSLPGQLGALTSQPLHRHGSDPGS

| Structure (SMILES) | hERG current change (%, negative = inhibition) at 10uM |
| --- | --- |
| COc1ccc(S(=O)(=O)N2CCc3ccccc32)cc1C(=O)N1CCOCC1 | -0.239% |
| CC(=O)N1CCN(CC(=O)Nc2ccccc2Sc2ccc(Cl)cc2)CC1 | -78% |
| O=C(Nc1ccnn1C1CCN(C2CCCCC2)CC1)c1ccccc1 | -25.8% |
| CCN(CC(=O)Nc1c(F)cccc1F)C(=O)CCN1C(=O)c2cccc([N+](=O)[O-])c2C1=O | 16.2% |
| CCNS(=O)(=O)c1ccc(CCC(=O)N2CCN(c3cccc(Cl)c3)CC2)cc1 | -32.7% |
| CC1(NC(=O)Nc2ccccc2)CCS(=O)(=O)C1 (centres unmarked) | -53% |
| CN1CCc2c(sc(NC(=O)c3ccc4ccccc4c3)c2C(N)=O)C1.Cl | -5.05% |
| NS(=O)(=O)c1ccc(Nc2ccc3nonc3c2[N+](=O)[O-])cc1 | 9.07% |
| Cc1ccc2nc3c(cc(C(=O)NC4CCCCC4)c(=N)n3C3CCCCC3)c(=O)n2c1 | -74.7% |
| O=C(c1ccco1)N1CCN(c2cc(N3CCOCC3)c(F)cc2[N+](=O)[O-])CC1 | -49.6% |
| Cc1cc(C)cc(Oc2ccc(N)cc2)c1 | -15.1% |
| COc1ccc(CNC2CCCCC2C)c(OC)c1 (centres unmarked) | -56.9% |
| CC(=O)Nc1c(C(=O)c2ccccc2)oc2ccccc12 | -10.3% |
| CCOc1cc(/C=N/NC(=O)c2cccnc2)ccc1OCC(=O)N(C)C | 19.3% |
| COc1ccc(-n2c(C)cc(C(=O)CN3CCCCC3)c2C)cc1 | 1.6% |
| Cc1ccc(-n2cc(S(=O)(=O)c3ccc(C)cc3)[nH]c2=O)cc1 | 4.72% |
| O=C(COC(=O)c1ccccn1)Nc1ccc2c(c1)OCO2 | -65.5% |
| CCOCCCNC(=O)c1cc(-c2ccc(Br)s2)nc2ccccc12 | 15% |
| Cc1c(Cl)cccc1-n1c(SCC(=O)N(C)Cc2ccccc2)nnc1-c1ccncc1 | -49.5% |
| O=S(=O)(NCC(c1ccc2c(c1)OCO2)N1CCOCC1)c1ccc(F)cc1 (centres unmarked) | -6.81% |
| CC(=O)c1ccc(OCC(O)CN2CCN(Cc3ccc4c(c3)OCO4)CC2)cc1 (centres unmarked) | -34.8% |
| CN(C)CCCN(C(=O)c1ccc(C(=O)c2ccccc2)cc1)c1nc2c(F)cccc2s1 | -67.3% |
| COc1ccc(/C=N/NC(=O)c2ccncc2)cc1CN1CCCc2ccccc21 | -26.1% |
| O=C(CCSc1ccc(Cl)cc1)N1CCCCCC1 | -4.88% |

| Structure (SMILES) | hERG current change (%, negative = inhibition) at 10uM |
| --- | --- |
| CN(C)/C=C1\N=C(c2ccccc2)OC1=O | 3.09% |
| O=C(Cn1nnc2ccccc21)c1ccc(Cl)cc1 | -4.9% |
| CC(=O)N1CCN(Cc2nc3cc(NC(=O)c4ccccc4C)ccc3n2C)CC1 | 10.2% |
| O=C(CCCCCN1C(=O)c2cccc3cccc(c23)C1=O)NCc1ccco1 | 13.2% |
| CN1[C@@H]2CC[C@H]1CC(OC1c3ccccc3CCc3ccccc31)C2.O=C(O)CC(O)(CC(=O)O)C(=O)O (some centres unmarked) | -42.6% |
| Cc1cccc(N2CN=c3s/c(=C\c4ccccn4)c(=O)n3C2)c1 | -1.21% |
| Cc1cc(NC(=O)c2ccccc2)n(-c2ccccc2)n1 | 30.8% |
| O=C(Nc1cc(=O)[nH]c2ncnn12)c1ccccc1F | 11% |
| Cc1ccc(O)c(-c2cc(C(=O)Nc3c(C)n(C)n(-c4ccccc4)c3=O)[nH]n2)c1 | 8.4% |
| CC(CN1CCOCC1)OC(=O)C(C)(c1ccccc1)c1ccccc1 (centres unmarked) | -8.05% |
| CCc1nc(Nc2ccccc2OC)c2oc3ccccc3c2n1.Cl | 12.5% |
| CN(N=Nc1ccc([N+](=O)[O-])cc1)c1ccccc1 | 15% |
| CCc1ccc(N2CC(O)(c3cccs3)[N+]3=C2SCCC3)cc1.[Br-] (centres unmarked) | -70% |
| COc1cc(/C=C2\CCC(C3CCCC3)C2=O)cc(OC)c1OC (centres unmarked) | 9.98% |
| CN(C)CCCSc1nc(-c2ccccc2)nc2c1CCC2 | -50.3% |
| CC1CCC2C(=O)N(c3ccccc3OC(=O)c3ccccc3F)C(=O)C2C1 (centres unmarked) | -10.3% |
| COc1ccc(CN2CCN(C(=O)CC(C)C)CC2)cc1Br | -4.54% |
| O=C1c2ccccc2-c2c1cccc2C(=O)N1CCN(C(=O)c2ccco2)CC1 | -71.1% |
| COc1ccc(S(=O)(=O)N2CCOC23CCN(C(=O)c2ccc(Cl)cc2Cl)CC3)cc1 | -68.9% |
| CCOC(=O)c1c(NC(=S)NCc2ccccc2)sc2c1CCN(C(=O)OCC)C2 | 32.8% |
| COc1cc(OC)cc(C(=O)N2CCN(C(=O)c3ccc(OC)c(OC)c3)CC2)c1 | -14% |
| CC1=NN(C(=O)c2ccc(Cn3cc([N+](=O)[O-])cn3)cc2)C(O)(C(F)(F)F)C1 (centres unmarked) | -21.1% |
| CCCCNC(=O)/C(=C\c1ccc([N+](=O)[O-])o1)NC(=O)c1ccccc1 | -39.8% |
| COc1ccc(-n2cccc2/C=C/[N+](=O)[O-])cc1 | -50.4% |

| Structure (SMILES) | hERG current change (%, negative = inhibition) at 10uM |
| --- | --- |
| O=S(=O)(NCCN1CCCC1)c1ccc(Cl)cc1 | 10.3% |
| Cn1c(CO)cnc1SCc1ccc(F)cc1 | 18.2% |
| Cc1ccnc(NC(=O)Cc2ccc([N+](=O)[O-])cc2)c1 | -12.4% |
| CC(C)CCCN1CCN=C1Nc1ccccc1 | -3.11% |
| CS(=O)(=O)Nc1cccc(C(=O)OCCCOc2ccc(F)cc2)c1 | -54.5% |
| CC(=O)Nc1ccc(Oc2cc(C#N)c(C#N)cc2N2CCOCC2)cc1 | -16.9% |
| COCCNC(=O)c1cc2c(s1)-c1ccc(Cl)cc1SC2 | -5% |
| CN(C)c1ccc(N/C=C/C(=O)c2ccco2)cc1 | 4.67% |
| Cc1[nH]c2ccc(F)cc2c1CCN(Cc1ccncc1)C(=S)Nc1ccc(F)cc1 | -38.4% |
| CC(=O)c1cccc(N2C(=O)C3C4CCC(C4=C(C)C)C3C2=O)c1 (centres unmarked) | 21.1% |
| CC12CCC(C(=O)Nc3cccc(Cl)c3Cl)([C@H](Br)C1=O)C2(C)C (some centres unmarked) | -39.6% |
| Cc1nc(NCCN2CCOCC2)c2oc3ccccc3c2n1.Cl | -31.5% |
| CCOC(=O)C1(Cc2ccccc2)CCCN(Cc2cccc(C(C)=O)c2)C1 (centres unmarked) | -2.24% |
| CC(c1ccccc1)n1c(-c2ccccc2F)n[nH]c1=S (centres unmarked) | -11.9% |
| O=C(c1sc2cccc(Cl)c2c1Cl)N1CCN(CCc2ccccn2)CC1 | -28.9% |
| COc1ccc(OC)c2c1cc(C(=O)N[C@@H](C)C(=O)N[C@@H](C(=O)O)c1ccccc1)n2C | 19.2% |
| O=C(NCCCn1ccnc1)c1cc2nc(-c3ccc(Br)cc3)cc(C(F)(F)F)n2n1 | -62.8% |
| Cc1ccc(NS(=O)(=O)c2ccc(NC(=O)[C@@H]3CCCC[C@@H]3C(=O)O)cc2)c(C)c1 | 18% |
| CC(C)(C)Nc1nc(NN)nc(NC(C)(C)C)n1 | 11.8% |
| Cn1c(SCCCC(=O)c2ccc(F)cc2)nnc1-c1ccncc1 | -59.6% |
| O=C(C1CC(=O)N(c2ccccc2)C1)N1CCCCCC1 (centres unmarked) | 13% |
| CCOC(=O)N1CCC(N2C(=O)c3ccccc3C2Nc2ccc(S(=O)(=O)N3CCCCC3)cc2)CC1 (centres unmarked) | -58% |
| CCc1ccc(C(=O)c2cnc3ccc(OC)cc3c2N2CCN(CC)CC2)cc1 | -67.7% |
| Cc1ccc(NC(=O)COC(=O)COc2cccc3c2OC(C)(C)C3)cc1C | -13.9% |

| Structure (SMILES) | hERG current change (%, negative = inhibition) at 10uM |
| --- | --- |
| Nc1nc(-c2ccco2)cs1 | 9.88% |
| COc1ccc(CNC(=O)C(C)Sc2nc3ccccc3c(=O)n2CC2CCCO2)cc1 (centres unmarked) | -78.7% |
| COc1ccc(CN(CCCN2CCOCC2)C(=O)Nc2cccc(Cl)c2)cc1OC | -39.3% |
| O=C(NCc1ccccc1)c1ccc2nnsc2c1 | -1.17% |
| CN1CCN(Cc2c(O)ccc3occ(C(=O)c4ccccc4)c23)CC1 | -39.3% |
| COc1cc(C)nc(N2CCC(C(=O)NC3CCCCC3)CC2)n1 | -3.08% |
| Cn1c(=O)c2sccc2n2c(CCCC(=O)NCc3ccco3)nnc12 | -1.92% |
| COc1ccc(-c2noc(=O)n2Cc2ccc(C#N)cc2)cc1 | -70.1% |
| O=C(CSc1ccccc1)N1CCCC(N2CCN(c3ccc(F)cc3)CC2)C1 (centres unmarked) | -75.3% |
| CN(CCc1ccccn1)C(=S)NC(=O)c1ccco1 | 17.1% |
| COc1ccc(OC)c(N=c2oc3cc(O)ccc3cc2C(N)=O)c1 | 3.97% |
| CCOC(=O)CNc1c(-c2ccc(O)cc2)nc2ccc(Cl)cn12.Cl | -39.7% |
| Cc1ccc(S(=O)(=O)N2CCN(C(=O)CCn3nc(C)c(C)c3C)CC2)cc1 | 11.1% |
| CCN(C(=O)CSc1nnnn1-c1ccccc1OC)C1CCS(=O)(=O)C1 (centres unmarked) | 21.2% |
| Cc1ccccc1SCC(=O)OCC(=O)Nc1ccc(N(C)C)cc1 | 10.4% |
| Cc1ccc(Nc2nc(N)nc(CN3CCN(Cc4ccc5c(c4)OCO5)CC3)n2)c(C)c1 | -76.9% |
| N#Cc1ccc(CN2CCN(C(=O)c3cccc(S(=O)(=O)N4CCCCCC4)c3)CC2)cc1 | -75.8% |
| CCC(C)c1ccc(NC(=S)N2CCCC2)cc1 (centres unmarked) | 1.86% |
| CC12CCC(C(=O)N3CCCCCC3)(OC1=O)C2(C)C (centres unmarked) | 13.1% |
| CN(C)CCCN(C(=O)c1ccco1)c1nc2cc3c(cc2s1)OCO3.Cl | -43.7% |
| Cc1cc(C)cc(NC(=O)CN2CCCN(S(=O)(=O)c3ccc(Br)s3)CC2)c1 | -6.01% |
| CC(C)NCCCOc1ccc(C(C)(C)c2ccccc2)cc1.O=C(O)C(=O)O | 7.21% |
| CN1CCN(C(=O)/C(=C/c2cn(S(=O)(=O)N(C)C)c3ccccc23)NC(=O)c2ccccc2)CC1 | 0.665% |
